# Laboratory results taken from PubChem BioAssay (EPA / NIEHS).
# Inconclusive results are not listed. Calls of active or inactive are those of the source. The calls were made as follows: active = hit-call score of the fitted dose curve at least 0.9, where 1 is the maximum; inconclusive = response in the unintended direction; inactive = score below 0.9.
# What was measured:
# [1] = target: Estrogen receptor (Homo sapiens) (UniProt P03372); experiment: OT_ER_ERaERa_1440: Odyssey Thera (OT) 24-hour HEK293T Protein-Complementation Assay for Estrogen Receptor-alpha/-alpha Homodimer (AID 2283349);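 also: hits raise fluorescence above DMSO for agonists and antagonists alike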
# Sequence of Estrogen receptor (Homo sapiens) (P03372 whole entry, looked up, the tested form may be a part): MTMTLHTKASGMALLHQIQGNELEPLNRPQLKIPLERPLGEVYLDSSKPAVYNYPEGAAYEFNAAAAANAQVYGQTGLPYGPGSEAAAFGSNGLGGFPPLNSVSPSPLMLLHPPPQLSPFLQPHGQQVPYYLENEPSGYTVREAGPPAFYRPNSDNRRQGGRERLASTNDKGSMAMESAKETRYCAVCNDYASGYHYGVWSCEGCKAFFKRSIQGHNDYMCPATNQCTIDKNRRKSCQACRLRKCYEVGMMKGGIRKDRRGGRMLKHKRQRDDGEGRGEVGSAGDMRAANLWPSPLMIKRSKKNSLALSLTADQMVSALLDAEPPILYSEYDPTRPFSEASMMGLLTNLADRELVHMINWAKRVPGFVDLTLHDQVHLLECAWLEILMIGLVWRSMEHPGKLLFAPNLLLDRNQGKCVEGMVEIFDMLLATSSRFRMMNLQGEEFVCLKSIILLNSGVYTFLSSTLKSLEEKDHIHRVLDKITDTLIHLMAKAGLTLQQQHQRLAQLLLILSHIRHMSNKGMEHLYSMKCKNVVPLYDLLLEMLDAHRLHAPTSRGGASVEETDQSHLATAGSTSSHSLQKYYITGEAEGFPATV
# Outline: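 HEK293T cells stably expressing the human ER alpha ligand-binding domain (aa 310-547) as a homodimer PCA were dosed for 24 hours. Fluorescence intensity was read by laser scanning cytometry, and gain of signal was fitted relative to DMSO vehicle.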
# [2] = target: Estrogen receptor (Homo sapiens) (UniProt P03372); experiment: OT_ER_ERaERa_0480: Odyssey Thera (OT) 8-hour HEK293T Protein-Complementation Assay for Estrogen Receptor-alpha/-alpha Homodimer (AID 2283351);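 also: rise in fluorescence from reassembled reporter fragments on ERα LBD homodimer in nucleus or whole cell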
# Outline: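 HEK293T cells stably expressing the human ERα ligand-binding domain (aa 310-547) as a homodimer PCA were dosed with compound for 8 h. Gain of fluorescence intensity versus DMSO vehicle was read by laser scanning cytometry.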
# [3] = target: rat Mineralocorticoid Receptor (MR), Nr3c2 (gene 25672) (UniProt P22199); experiment: NVS_NR_rMR: NovaScreen (NVS) Nuclear Receptor Binding Assay for rat Mineralocorticoid Receptor (MR) (AID 2283355)
# Sequence of rat Mineralocorticoid Receptor (MR), Nr3c2 (gene 25672) (P22199 whole entry, looked up): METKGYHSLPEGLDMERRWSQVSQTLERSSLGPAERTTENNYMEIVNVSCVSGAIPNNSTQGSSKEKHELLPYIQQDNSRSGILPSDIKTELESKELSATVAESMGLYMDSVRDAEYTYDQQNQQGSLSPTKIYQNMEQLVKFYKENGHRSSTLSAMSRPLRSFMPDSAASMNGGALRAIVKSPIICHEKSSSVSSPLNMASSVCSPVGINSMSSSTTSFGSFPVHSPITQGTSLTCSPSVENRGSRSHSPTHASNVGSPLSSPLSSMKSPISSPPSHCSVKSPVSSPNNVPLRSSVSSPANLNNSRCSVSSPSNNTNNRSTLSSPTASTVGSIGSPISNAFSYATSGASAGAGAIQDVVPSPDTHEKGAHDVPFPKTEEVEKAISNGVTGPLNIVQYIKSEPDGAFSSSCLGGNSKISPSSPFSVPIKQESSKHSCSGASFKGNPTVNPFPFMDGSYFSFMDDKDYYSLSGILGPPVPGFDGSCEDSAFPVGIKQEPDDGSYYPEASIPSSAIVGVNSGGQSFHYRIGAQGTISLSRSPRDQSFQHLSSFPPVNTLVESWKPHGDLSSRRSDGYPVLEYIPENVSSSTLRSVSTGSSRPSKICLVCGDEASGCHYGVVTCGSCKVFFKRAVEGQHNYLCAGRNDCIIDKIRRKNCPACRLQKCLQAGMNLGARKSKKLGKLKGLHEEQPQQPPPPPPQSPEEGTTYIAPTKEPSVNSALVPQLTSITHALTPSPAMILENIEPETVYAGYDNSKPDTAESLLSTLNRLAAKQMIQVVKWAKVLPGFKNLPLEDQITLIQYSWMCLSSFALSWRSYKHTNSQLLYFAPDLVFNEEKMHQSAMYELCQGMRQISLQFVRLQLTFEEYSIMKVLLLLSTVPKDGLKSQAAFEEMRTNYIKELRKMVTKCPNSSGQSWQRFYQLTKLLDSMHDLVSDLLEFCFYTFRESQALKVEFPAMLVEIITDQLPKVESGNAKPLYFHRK
# Outline: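 Cell-free radioligand binding to mineralocorticoid receptor from adrenalectomized rat brain supernatant, scintillation counting after 24 h. Primary screen in duplicate at 25 uM; actives retested in concentration series. Loss of specific binding versus DMSO.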
# [4] = target: T1, Estrogen receptor (Homo sapiens) + Estrogen receptor beta (Homo sapiens) (UniProt P03372+Q92731); experiment: OT_ER_ERaERb_0480: Odyssey Thera (OT) 8-hour HEK293T Protein-Complementation Assay for Estrogen Receptor-alpha/-beta Heterodimer (AID 2283352)
# T1 sequence (P03372 whole entry, looked up): as the sequence (P03372 whole entry, looked up, the tested form may be a part) above
# T1 sequence (Q92731 whole entry, looked up): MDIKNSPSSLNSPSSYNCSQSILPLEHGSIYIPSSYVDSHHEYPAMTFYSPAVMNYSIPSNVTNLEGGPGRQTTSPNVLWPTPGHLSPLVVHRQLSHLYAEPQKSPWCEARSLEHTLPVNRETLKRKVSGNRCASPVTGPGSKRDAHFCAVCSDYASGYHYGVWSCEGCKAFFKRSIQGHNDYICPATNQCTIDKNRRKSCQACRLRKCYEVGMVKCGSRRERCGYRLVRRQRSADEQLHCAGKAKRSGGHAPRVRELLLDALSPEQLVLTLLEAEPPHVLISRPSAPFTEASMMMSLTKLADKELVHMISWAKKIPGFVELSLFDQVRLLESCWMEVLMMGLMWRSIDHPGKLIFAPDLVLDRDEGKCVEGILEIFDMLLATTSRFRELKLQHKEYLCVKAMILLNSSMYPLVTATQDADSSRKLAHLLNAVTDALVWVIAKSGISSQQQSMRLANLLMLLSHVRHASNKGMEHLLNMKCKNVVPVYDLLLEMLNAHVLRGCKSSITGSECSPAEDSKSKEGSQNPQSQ
# Outline: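 Compound added to HEK293T cells carrying split-reporter-tagged ER-alpha and ER-beta LBDs, incubated 8 hours, then imaged by laser scanning cytometer. Signal rise in nucleus, or nucleus and cytoplasm, over vehicle was fitted in the positive direction.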
# [5] = target: T1, Estrogen receptor (Homo sapiens) + Estrogen receptor beta (Homo sapiens); experiment: OT_ER_ERaERb_1440: Odyssey Thera (OT) 24-hour HEK293T Protein-Complementation Assay for Estrogen Receptor-alpha/-beta Homodimer (AID 2283356);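 also: heteromer of ER alpha and ER beta binding domains; hits raise reporter fluorescence and both agonists and antagonists give an increase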
# Outline: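 Stable HEK293T PCA line, ERα LBD 310-547 + ERβ LBD 263-489 fused to reporter fragments; 24 h treatment; fluorescence read by laser scanning cytometry; positive fitting direction relative to DMSO.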
# [6] = target: Estrogen receptor beta (Homo sapiens) (UniProt Q92731); experiment: OT_ER_ERbERb_0480: Odyssey Thera (OT) 8-hour HEK293T Protein-Complementation Assay for Estrogen Receptor-beta/-beta Homodimer (AID 2283357);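 also: active means signal gain over DMSO baseline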
# Sequence of Estrogen receptor beta (Homo sapiens) (Q92731 whole entry, looked up, the tested form may be a part): as the sequence (Q92731 whole entry, looked up) above
# Outline: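 Fluorescence intensity, nuclear for agonists and nuclear plus cytoplasmic for antagonists, was quantified by laser scanning cytometry versus vehicle after 8 h treatment. The cells were HEK293T stably carrying ER beta LBD fragment-complementation partners.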
# [7] = target: Androgen Receptor/SRC-1 Co-activator, AR (gene 367) (UniProt P10275); experiment: OT_AR_ARSRC1_0960: Odyssey Thera (OT) 16-hour HEK293T Protein-Complementation Assay for Androgen Receptor/SRC-1 Co-activator (AID 2283353);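 also: actives raise the signal above DMSO so potency reflects increased AR and SRC-1 complex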
# Sequence of Androgen Receptor/SRC-1 Co-activator, AR (gene 367) (P10275 whole entry, looked up, the tested form may be a part): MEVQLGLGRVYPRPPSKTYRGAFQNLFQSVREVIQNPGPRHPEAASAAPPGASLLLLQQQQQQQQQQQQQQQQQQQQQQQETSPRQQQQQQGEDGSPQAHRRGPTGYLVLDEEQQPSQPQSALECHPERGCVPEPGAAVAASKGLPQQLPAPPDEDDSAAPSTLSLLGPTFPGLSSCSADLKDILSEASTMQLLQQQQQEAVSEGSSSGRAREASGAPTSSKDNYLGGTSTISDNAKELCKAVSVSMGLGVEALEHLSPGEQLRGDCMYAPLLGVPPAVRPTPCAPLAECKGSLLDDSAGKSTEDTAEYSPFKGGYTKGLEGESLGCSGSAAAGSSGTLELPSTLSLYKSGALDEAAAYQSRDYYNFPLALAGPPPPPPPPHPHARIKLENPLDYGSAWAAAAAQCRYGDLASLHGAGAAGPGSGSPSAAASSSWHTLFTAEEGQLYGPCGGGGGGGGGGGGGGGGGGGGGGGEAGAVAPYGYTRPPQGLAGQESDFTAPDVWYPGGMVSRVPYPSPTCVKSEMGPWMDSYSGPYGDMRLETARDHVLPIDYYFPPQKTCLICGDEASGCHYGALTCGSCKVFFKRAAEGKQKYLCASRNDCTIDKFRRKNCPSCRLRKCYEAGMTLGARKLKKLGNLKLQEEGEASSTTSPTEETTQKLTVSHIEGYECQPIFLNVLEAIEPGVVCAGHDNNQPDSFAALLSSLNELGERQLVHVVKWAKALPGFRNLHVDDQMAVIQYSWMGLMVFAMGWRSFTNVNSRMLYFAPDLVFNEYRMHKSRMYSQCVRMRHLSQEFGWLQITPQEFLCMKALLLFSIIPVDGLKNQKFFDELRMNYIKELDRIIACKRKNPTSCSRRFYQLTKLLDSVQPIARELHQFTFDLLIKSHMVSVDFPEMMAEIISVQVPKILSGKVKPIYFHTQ
# Outline: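 HEK293T cells stably expressing AR and SRC-1 fused to split Venus YFP fragments via (Gly4Ser)2 linkers were dosed for 16 h. Nuclear/cytoplasmic fluorescence ratio at 488 nm, ≥400 cells per image, fitted for gain of signal versus DMSO.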
# [8] = target: Androgen Receptor/SRC-1 Co-activator, AR (gene 367) (UniProt P10275); experiment: OT_AR_ARSRC1_0480: Odyssey Thera (OT) 8-hour HEK293T Protein-Complementation Assay for Androgen Receptor/SRC-1 Co-activator (AID 2283354);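 also: hits raise the complementation signal above DMSO so AC50 marks enhancers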
# Outline: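 HEK293T cells stably expressing AR and SRC-1 fused to Venus YFP fragments, imaged 8 h after dosing. Complementation fluorescence scored as nuclear/cytoplasmic ratio at 488 nm in at least 400 cells per image; gain fitted versus DMSO.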
# [9] = target: Bile acid receptor (Homo sapiens) (UniProt Q96RI1); experiment: NVS_NR_hFXR_Antagonist: NovaScreen (NVS) Nuclear Receptor Binding Assay for human Farnesoid X Receptor Antagonism (FXR) (AID 2283350)
# Sequence of Bile acid receptor (Homo sapiens) (Q96RI1 whole entry, looked up): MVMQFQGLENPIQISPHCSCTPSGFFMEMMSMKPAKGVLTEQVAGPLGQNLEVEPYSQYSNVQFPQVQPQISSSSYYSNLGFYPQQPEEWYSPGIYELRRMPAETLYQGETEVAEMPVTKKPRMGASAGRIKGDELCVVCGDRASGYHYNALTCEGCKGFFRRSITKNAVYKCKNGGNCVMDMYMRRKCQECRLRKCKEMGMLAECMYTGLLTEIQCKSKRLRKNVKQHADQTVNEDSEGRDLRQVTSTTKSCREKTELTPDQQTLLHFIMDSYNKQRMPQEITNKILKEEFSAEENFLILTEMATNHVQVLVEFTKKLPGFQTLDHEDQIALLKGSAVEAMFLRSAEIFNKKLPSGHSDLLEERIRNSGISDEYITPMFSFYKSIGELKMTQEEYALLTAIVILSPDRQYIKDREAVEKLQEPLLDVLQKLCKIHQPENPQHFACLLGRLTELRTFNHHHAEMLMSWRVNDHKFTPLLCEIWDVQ
# Outline: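 Cell-free TR-FRET ligand-binding read-out on human FXR (NR1H4) in antagonist mode, measured 1 h after dosing. Primary screen in duplicate at 25 uM, actives retested in concentration series; signal loss scored versus DMSO.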
smiles,measurement,setting,value
O=CCCCC=O,outcome,[1],inactive
same,outcome,[2],inactive
same,outcome,[3],inactive
CCCOC(=O)c1cc(O)c(O)c(O)c1,outcome,[1],inactive
same,AC50,[2],50 µM (active)
same,AC50,[4],39.8 µM (active)
same,AC50,[5],49 µM (active)
same,AC50,[6],25.4 µM (active)
CCCCCCCCCC(=O)O,outcome,[7],inactive
same,outcome,[8],inactive
COCC(C)OCC(C)OCC(C)O (stereo not drawn),outcome,[1],inactive
same,outcome,[2],inactive
same,outcome,[7],inactive
same,outcome,[8],inactive
same,outcome,[5],inactive
same,outcome,[6],inactive
O=C1O[C@H]([C@@H](O)CO)C(O)=C1O,outcome,[6],inactive
c1ccc(C[n+]2cccc3ccccc32)cc1,outcome,[1],inactive
same,outcome,[2],inactive
same,outcome,[4],inactive
same,outcome,[5],inactive
same,outcome,[6],inactive
Oc1ccc2ccccc2c1,outcome,[7],inactive
same,outcome,[8],inactive
same,AC50,[6],37.7 µM (active)
CCCCCCCCOC(=O)c1cc(O)c(O)c(O)c1,AC50,[1],14.4 µM (active)
same,AC50,[2],12.1 µM (active)
same,AC50,[4],11.9 µM (active)
same,AC50,[5],13 µM (active)
same,AC50,[6],12.4 µM (active)
Cc1occc1C(=O)Nc1ccc(C(=O)N2CCC(F)(F)/C(=C\C(=O)N3CCC(N4CCCCC4)CC3)c3ccccc32)cc1,outcome,[1],inactive
same,AC50,[2],27.7 µM (active)
same,AC50,[4],26.9 µM (active)
same,AC50,[7],32.3 µM (active)
same,outcome,[8],inactive
same,AC50,[5],33.5 µM (active)
same,outcome,[6],inactive
COc1cc(C(=O)NC2CCN(C)CC2)ccc1Nc1ncc2c(n1)N(C1CCCC1)CC(F)(F)C(=O)N2C,AC50,[1],2.24 µM (active)
same,outcome,[2],inactive
same,outcome,[4],inactive
same,AC50,[7],25.9 µM (active)
same,AC50,[8],52.5 µM (active)
same,AC50,[5],11 µM (active)
same,outcome,[6],inactive
CCCCCCCCCCCO,outcome,[1],inactive
same,outcome,[2],inactive
same,outcome,[4],inactive
same,outcome,[5],inactive
same,outcome,[6],inactive
CC[C@H](NC(=O)c1cc(F)ccc1NS(=O)(=O)c1cccc2cccnc12)c1ccccc1,outcome,[1],inactive
same,outcome,[2],inactive
same,outcome,[4],inactive
same,outcome,[5],inactive
same,outcome,[6],inactive
Cc1ccc2oc(CN(Cc3ccccc3)C(=O)Nc3c(F)cc(F)cc3F)c(-c3ccc(Cl)cc3)c2c1,outcome,[1],inactive
same,outcome,[2],inactive
same,outcome,[4],inactive
same,outcome,[5],inactive
same,outcome,[6],inactive
O=C(O)Cc1cc(I)c(Oc2ccc(O)c(I)c2)c(I)c1,AC50,[9],40.3 µM (active)
same,outcome,[3],inactive
same,outcome,[6],inactive
CC(C)(c1cc(Br)c(O)c(Br)c1)c1cc(Br)c(O)c(Br)c1,outcome,[6],inactive
CO[C@H]1/C=C/O[C@@]2(C)Oc3c(C)c(O)c4c(O)c(c(/C=N/N5CCN(C)CC5)c(O)c4c3C2=O)NC(=O)/C(C)=C\C=C\[C@H](C)[C@H](O)[C@@H](C)[C@@H](O)[C@@H](C)[C@H](OC(C)=O)[C@@H]1C,outcome,[6],inactive
CN(C[C@@H](CC[N+]12CCC(C3CCCCC3)(CC1)CC2)c1ccc(Cl)c(Cl)c1)C(=O)c1cc(C(F)(F)F)cc(C(F)(F)F)c1,outcome,[1],inactive
same,outcome,[2],inactive
same,AC50,[7],21.3 µM (active)
same,AC50,[8],20.9 µM (active)
O=C(O)c1ccccc1-n1cc(C(=O)O)c(=O)c2cc(Nc3c(F)cc(F)cc3Cl)c(Cl)cc21,outcome,[1],inactive
same,outcome,[4],inactive
same,outcome,[3],inactive
same,outcome,[5],inactive
CC(C)(C)c1csc(-c2cc3cc(OCc4ccccc4CC(=O)O)ccc3o2)n1,outcome,[1],inactive
same,outcome,[2],inactive
same,outcome,[4],inactive
same,outcome,[5],inactive
same,outcome,[6],inactive
CCCCCCCC[Si](OCC)(OCC)OCC,outcome,[6],inactive
CCCCCCCCCCCC[N+](C)(C)C,outcome,[6],inactive
c1ccc2n[nH]nc2c1,outcome,[6],inactive
CCCCOC(=O)CC(CC(=O)OCCCC)(OC(C)=O)C(=O)OCCCC,outcome,[6],inactive
CCCCCCCCCCCCO,outcome,[1],inactive
same,outcome,[2],inactive
same,outcome,[4],inactive
same,outcome,[5],inactive
same,outcome,[6],inactive
Clc1ccccc1C(c1ccccc1)(c1ccccc1)n1ccnc1,outcome,[1],inactive
same,outcome,[2],inactive
same,outcome,[5],inactive
same,outcome,[6],inactive
CC(C)(O)c1ccc(CNC(=O)c2cccnc2Oc2ccc3nonc3c2)cc1,outcome,[1],inactive
same,outcome,[2],inactive
same,outcome,[5],inactive
same,outcome,[6],inactive
NC(=O)c1nc(-c2cccc(-c3cc(F)ccc3OCC(F)(F)C(F)(F)F)c2)n[nH]1,outcome,[1],inactive
same,outcome,[2],inactive
same,AC50,[7],50 µM (active)
same,AC50,[8],50 µM (active)
same,outcome,[5],inactive
CN1C(=O)CC[C@H]1c1cccnc1,outcome,[6],inactive
CC1=CC(=O)/C(=C(/C)O)C(=O)O1,outcome,[1],inactive
same,outcome,[2],inactive
same,outcome,[4],inactive
same,outcome,[5],inactive
same,outcome,[6],inactive
O=C(O)Cn1c(=O)n(Cc2ccc(Br)cc2F)c(=O)c2ccc(Cl)cc21,outcome,[1],inactive
same,outcome,[2],inactive
same,outcome,[4],inactive
same,outcome,[7],inactive
same,outcome,[5],inactive
same,outcome,[6],inactive
O=C=NCCCCCCN=C=O,outcome,[1],inactive
same,outcome,[2],inactive
same,outcome,[4],inactive
same,outcome,[5],inactive
CC[C@@H]1C[C@H](N(Cc2cc(C(F)(F)F)cc(C(F)(F)F)c2)C(C)=O)c2cc(C(F)(F)F)ccc2N1C(=O)OC(C)C,outcome,[1],inactive
same,outcome,[5],inactive
same,outcome,[6],inactive
COc1cccc([C@H](O)C2CCN(CCc3ccc(F)cc3)CC2)c1OC,outcome,[1],inactive
same,outcome,[2],inactive
same,outcome,[4],inactive
same,outcome,[5],inactive
same,outcome,[6],inactive
CCCC(=O)OCCC(C)C,outcome,[1],inactive
same,outcome,[2],inactive
same,outcome,[7],inactive
same,outcome,[8],inactive
C[C@]12CC[C@@H]3c4ccc(O)cc4CC[C@H]3[C@@H]1CC[C@H]2O,AC50,[3],0.135 µM (active)
